From PubChem BioAssay (Tox21) come the findings set out here.

Unmarked numbers belong to inactive results. Results filed as inconclusive are left out. Active and inactive are the calls of the source. Unless noted, calls follow the shape of the dose curve; as a rule, active = well fitted curve in the direction sought with a large enough effect in the repeat runs; inconclusive = weak or mixed curves; inactive = no such curve, though single readings can be large; an effect the other way counts as inactive or inconclusive.

A short description of test [1]: qHTS assay to identify small molecule agonists of the androgen receptor (AR) signaling pathway in the presence of an antagonist - cell viability counter screen (AID 1259379). Also: nearly all actives have a fitted effect of over 25% in size. Also: potency is read from the fitted curve at half-maximal effect.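 As to activity change, negative = cytotoxicity: MDA-kb2 human breast cancer cells carrying an MMTV luciferase reporter; series mostly up to about 92 µM.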 Put shortly: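 Cytotoxicity counter-screen run in the same wells as the nilutamide-challenged (3.0 µM final) AR agonist assay in MDA-kb2 cells. Compounds tested at 15 concentrations for 16 h, 37 °C without CO2; CellTiter-Fluor fluorescence read.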

Test [2] can be described thus: qHTS assay to identify small molecule agonists of the estrogen receptor beta (ER-beta) signaling pathway - cell viability counter screen (AID 1259380). Also: nearly all actives have a fitted effect of over 30% in size. Also: potency is read from the fitted curve at half-maximal effect. In outline: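 Cell viability counter screen: CellTiter-Glo luminescence (30 min, room temperature) measured in the same wells as the beta-lactamase readout, after 16 hr compound exposure at 37C of ER-beta-bla HEK293T cells in 2% charcoal-stripped FBS medium.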

Test [3] can be described thus: qHTS assay to identify small molecule antagonists of the estrogen receptor beta (ER-beta) signaling pathway - cell viability counter screen (AID 1259382). Also: nearly all actives have a fitted effect of over 55% in size. Also: potency is read from the fitted curve at half-maximal effect.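 As to activity change, negative = cytotoxicity: HEK293T cells carrying ER-beta-UAS-bla reporter stimulated with estradiol; series mostly up to about 92 µM.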 Put shortly:
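Cytotoxicity was measured in the same wells by CellTiter-Glo luminescence after 30 min at room temperature. Cells were ER-beta-bla HEK293T in charcoal-stripped serum, given compound together with 1 nM E2 and incubated 16 h at 37C.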

Test [4] has as its target Estrogen receptor (Homo sapiens) (UniProt P03372). Put plainly: qHTS assay to identify small molecule agonists of the estrogen receptor alpha (ER-alpha) signaling pathway in the presence of an antagonist (AID 1259383; calls by dose curve; also: top concentration of the series differs between compounds; nearly all actives have a fitted effect of over 15% in size). Put shortly:
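Agonist-mode confirmation run in the presence of 10.0nM (final) ICI-182,780 antagonist. The reporter was ERE-driven luciferase in VM7Luc4E2 cells, grown in charcoal-stripped serum. Cells were exposed to 15-concentration compound series for 22hr, then ONE-Glo luminescence was read.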

Test [5] can be described thus: qHTS assay to identify small molecule agonists or antagonists of the thyroid stimulating hormone receptor (TSHR) signaling pathway - wild type cell line counter screen (AID 1259384; calls by dose curve). Put shortly: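 Counter screen in untransfected Hek293: compounds (15-point titration, triplicate) plus phosphodiesterase inhibitor Ro20-1724 added after 18 h plating; 30 min RT. Intracellular cAMP via competitive d2/cryptate immunoassay, 1 h incubation.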

The target in test [6] is Androgen receptor (Homo sapiens) (UniProt P10275). Put plainly: qHTS assay to identify small molecule agonists of the androgen receptor (AR) signaling pathway in the presence of an antagonist (AID 1259381; calls by dose curve; also: nearly all actives have a fitted effect of over 15% in size). Put shortly:
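Agonist-mode confirmation run against 3.0 uM final nilutamide: compounds titrated at 15 concentrations onto MDA-kb2 MMTV-luciferase reporter cells. Luminescence measured with ONE-Glo following 16 hr incubation, 37C, 0% CO2.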

Test [7] concerns the target Thyrotropin receptor (Homo sapiens) (UniProt P16473). Briefly: qHTS assay to identify small molecule antagonists of the thyroid stimulating hormone receptor (TSHR) signaling pathway (AID 1259385; calls by dose curve; also: nearly all actives have a fitted effect of over 20% in size; also: potency is read from the fitted curve at half-maximal effect). Put shortly: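 Antagonist mode: compound-treated TSHR-expressing HEK293 cells were stimulated with 1.5 ng/mL TSH (final) in presence of Ro20-1724 for 30 min at RT. HTRF cAMP detection after 1 h; each compound tested at 15 concentrations, triplicate.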

A short description of test [8]: qHTS assay to identify small molecule agonists of the estrogen receptor alpha (ER-alpha) signaling pathway in the presence of an antagonist - cell viability counter screen (AID 1259386). Also: nearly all actives have a fitted effect of over 30% in size. Also: potency is read from the fitted curve at half-maximal effect. As to activity change, negative = cytotoxicity: series mostly up to about 92 µM. In outline: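 Compounds tested at 15 concentrations for 22 h at 37C alongside 10.0nM (final) ICI-182,780 antagonist, in VM7Luc4E2 cells grown in phenol red-free, charcoal-stripped medium. Viability read by CellTiter-Fluor fluorescence after 1 h reagent incubation.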

The target in test [9] is Progesterone receptor (Homo sapiens) (UniProt P06401). Briefly: qHTS assay to identify small molecule agonists of the progesterone receptor (PR) signaling pathway (AID 1346784; calls by dose curve; also: nearly all actives have a fitted effect of over 30% in size). Put shortly:
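Using charcoal-stripped serum (2%) to limit endogenous steroids, PR-UAS-bla HEK 293T cells received compounds for 16 hr at 37C after 6 hr plating; beta-lactamase FRET fluorescence was recorded following 2 hr substrate loading at room temperature.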

Test [10] has the same target. Put plainly: qHTS assay to identify small molecule antagonists of the progesterone receptor (PR) signaling pathway (AID 1346795; active = well fitted inhibition curve with a large enough effect in the signal ratio in the repeat runs, not every such curve was filed as active; the % refers to the signal ratio). In outline: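 Inhibition of R5020-induced (1 nM final) beta-lactamase reporter signal in PR-UAS-bla HEK293T cells was scored by FRET fluorescence after overnight (16 hr) compound treatment.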
% is scaled to controls: 0 for no effect and ±100 for the full control effect.

Chain of Progesterone receptor (Homo sapiens) (P06401 whole entry, looked up): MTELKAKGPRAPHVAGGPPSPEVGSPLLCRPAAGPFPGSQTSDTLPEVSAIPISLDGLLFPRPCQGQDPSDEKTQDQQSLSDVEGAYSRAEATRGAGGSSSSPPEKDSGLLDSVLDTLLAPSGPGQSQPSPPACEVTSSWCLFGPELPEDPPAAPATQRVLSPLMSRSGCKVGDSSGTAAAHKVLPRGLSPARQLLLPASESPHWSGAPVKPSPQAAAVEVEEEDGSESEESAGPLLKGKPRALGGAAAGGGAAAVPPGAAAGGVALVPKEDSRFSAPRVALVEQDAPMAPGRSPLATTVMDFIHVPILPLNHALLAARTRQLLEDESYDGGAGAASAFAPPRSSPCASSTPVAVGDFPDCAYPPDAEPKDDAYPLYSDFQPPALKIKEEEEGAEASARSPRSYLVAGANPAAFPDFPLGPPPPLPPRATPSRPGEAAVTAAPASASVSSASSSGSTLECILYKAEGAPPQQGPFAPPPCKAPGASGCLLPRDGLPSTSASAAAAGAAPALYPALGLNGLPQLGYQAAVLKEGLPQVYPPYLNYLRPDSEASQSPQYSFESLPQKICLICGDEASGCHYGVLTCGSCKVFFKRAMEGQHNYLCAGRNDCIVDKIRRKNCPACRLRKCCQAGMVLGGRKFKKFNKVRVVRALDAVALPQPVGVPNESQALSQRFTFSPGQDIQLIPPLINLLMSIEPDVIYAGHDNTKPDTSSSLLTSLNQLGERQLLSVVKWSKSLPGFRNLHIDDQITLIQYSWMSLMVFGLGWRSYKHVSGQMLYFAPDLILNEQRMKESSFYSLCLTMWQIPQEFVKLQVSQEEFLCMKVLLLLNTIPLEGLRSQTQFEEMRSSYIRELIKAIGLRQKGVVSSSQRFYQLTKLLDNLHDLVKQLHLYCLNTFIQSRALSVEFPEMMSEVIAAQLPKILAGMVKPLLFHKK
Chain of Androgen receptor (Homo sapiens) (P10275 whole entry, looked up): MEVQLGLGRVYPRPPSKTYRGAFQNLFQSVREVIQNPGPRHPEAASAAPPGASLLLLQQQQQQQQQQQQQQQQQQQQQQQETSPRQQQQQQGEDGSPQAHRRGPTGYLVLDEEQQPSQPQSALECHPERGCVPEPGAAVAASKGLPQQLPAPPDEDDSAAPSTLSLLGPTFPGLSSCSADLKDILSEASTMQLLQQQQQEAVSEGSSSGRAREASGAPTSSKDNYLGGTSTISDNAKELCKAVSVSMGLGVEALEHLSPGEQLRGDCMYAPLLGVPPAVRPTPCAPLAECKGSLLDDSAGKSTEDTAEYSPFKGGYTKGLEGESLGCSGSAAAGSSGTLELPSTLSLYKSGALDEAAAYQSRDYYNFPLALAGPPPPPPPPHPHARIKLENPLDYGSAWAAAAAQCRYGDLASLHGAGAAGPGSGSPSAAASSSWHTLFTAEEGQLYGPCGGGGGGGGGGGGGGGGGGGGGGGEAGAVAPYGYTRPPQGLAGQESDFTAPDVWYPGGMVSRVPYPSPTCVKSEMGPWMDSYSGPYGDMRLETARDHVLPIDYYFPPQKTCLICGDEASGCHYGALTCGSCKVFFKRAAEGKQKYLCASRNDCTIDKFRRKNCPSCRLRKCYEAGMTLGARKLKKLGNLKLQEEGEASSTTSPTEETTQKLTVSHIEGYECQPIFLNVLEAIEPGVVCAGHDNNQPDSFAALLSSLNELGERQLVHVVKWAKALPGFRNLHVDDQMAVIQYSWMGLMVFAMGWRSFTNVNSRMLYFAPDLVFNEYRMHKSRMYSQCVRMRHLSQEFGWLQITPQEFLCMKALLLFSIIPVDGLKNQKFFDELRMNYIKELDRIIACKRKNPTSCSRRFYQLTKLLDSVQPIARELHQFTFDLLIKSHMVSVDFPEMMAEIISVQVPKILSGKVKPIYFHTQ
Chain of Estrogen receptor (Homo sapiens) (P03372 whole entry, looked up): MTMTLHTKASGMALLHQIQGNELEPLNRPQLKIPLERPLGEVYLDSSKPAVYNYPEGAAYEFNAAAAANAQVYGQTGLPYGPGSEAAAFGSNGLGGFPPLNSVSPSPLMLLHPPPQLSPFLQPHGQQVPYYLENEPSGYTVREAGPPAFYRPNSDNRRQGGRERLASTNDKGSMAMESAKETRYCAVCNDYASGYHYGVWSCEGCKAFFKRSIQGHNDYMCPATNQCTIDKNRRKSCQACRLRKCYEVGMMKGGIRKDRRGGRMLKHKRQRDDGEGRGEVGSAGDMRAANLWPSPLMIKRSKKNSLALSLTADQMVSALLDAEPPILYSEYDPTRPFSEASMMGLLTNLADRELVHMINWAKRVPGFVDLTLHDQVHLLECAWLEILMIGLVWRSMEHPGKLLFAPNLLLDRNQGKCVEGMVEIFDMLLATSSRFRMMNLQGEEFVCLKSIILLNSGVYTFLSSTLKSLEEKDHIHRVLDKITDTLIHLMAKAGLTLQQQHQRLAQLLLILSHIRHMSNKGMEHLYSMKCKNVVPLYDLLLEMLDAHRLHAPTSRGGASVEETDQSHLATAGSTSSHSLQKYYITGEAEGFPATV
Chain of Thyrotropin receptor (Homo sapiens) (P16473 whole entry, looked up): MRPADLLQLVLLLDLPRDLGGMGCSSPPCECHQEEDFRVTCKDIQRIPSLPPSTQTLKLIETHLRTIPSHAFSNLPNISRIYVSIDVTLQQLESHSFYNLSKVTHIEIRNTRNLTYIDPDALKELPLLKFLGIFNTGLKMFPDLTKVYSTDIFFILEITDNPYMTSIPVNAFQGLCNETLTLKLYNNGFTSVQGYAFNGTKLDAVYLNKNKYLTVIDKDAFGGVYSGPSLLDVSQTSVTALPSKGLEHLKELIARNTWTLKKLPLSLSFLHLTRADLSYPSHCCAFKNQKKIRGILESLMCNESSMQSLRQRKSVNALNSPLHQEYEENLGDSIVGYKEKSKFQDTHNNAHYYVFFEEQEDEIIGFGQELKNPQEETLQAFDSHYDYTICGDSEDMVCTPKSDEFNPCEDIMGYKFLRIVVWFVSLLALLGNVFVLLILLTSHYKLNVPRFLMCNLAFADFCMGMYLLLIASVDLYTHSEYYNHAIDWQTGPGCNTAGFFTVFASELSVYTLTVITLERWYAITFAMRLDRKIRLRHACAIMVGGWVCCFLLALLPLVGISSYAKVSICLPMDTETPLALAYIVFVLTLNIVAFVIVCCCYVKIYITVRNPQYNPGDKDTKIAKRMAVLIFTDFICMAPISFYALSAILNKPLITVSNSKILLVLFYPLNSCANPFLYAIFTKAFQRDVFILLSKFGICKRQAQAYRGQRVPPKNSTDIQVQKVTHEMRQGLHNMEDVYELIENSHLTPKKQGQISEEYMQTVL

For `Oc1ccc(C2(c3ccc(O)c(C4CCCCC4)c3)CCCCC2)cc1C1CCCCC1`, the Potency in test [1] is 43.3 µM (active); in [2] it was 19.3 µM (active); in test [3], 27.3 µM (active). Besides, the Potency entry in test [4] and in test [5] was “inactive” throughout.

Turning to `CCc1cccc(C)c1N(C(=O)CS(=O)(=O)O)C(C)COC` (stereo not given), the Potency entry in test [1], in [2], in [6], in test [3], in test [4] and in test [5] was “inactive” throughout. Further, the Potency result in [7], in test [8] and in test [10] was “inactive” in each case. Moreover, the compound was called inactive in test [9].

In the case of `CC1=CC[C@@H](C(C)(C)O)CC1`, the Potency result in test [1], in test [2], in [6], in test [3], in [4] and in test [5] was “inactive” throughout. Also, the Potency result in test [7] and in test [8] was “inactive” throughout. For the same compound, the call in test [9] was inactive.

As for `CC(C)C(=O)C(C)C`, the Potency result in test [1], in [2], in test [6], in [3], in test [4] and in test [5] was “inactive” each time. The Potency entry in test [7] and in [8] was “inactive” in each case. Also, the call in test [9] was inactive.

On to `CCCCCCCCCCCCCCCCCCNC(=O)OC1CCN(C(=O)OC[C@H](COC(=O)N(Cc2cccc[n+]2CC)C(=O)c2ccccc2OC)OC)CC1`, for which the Potency in test [1] is 26.6 µM (active); in [2], 26.6 µM (active); in [7], 29.8 µM (active); in test [8] it was 26.6 µM (active). Moreover, the Potency result in test [6], in [4] and in [5] was “inactive” each time.

Regarding `C=CC(=O)OCC(Br)CBr` (stereo not given), the Potency result in test [1], in [2], in test [6], in test [3], in [4] and in test [5] was “inactive” in each case. In addition, the Potency result in test [7], in [8] and in [10] was “inactive” in each case. Further, the result in test [9] was inactive.

Take `O=C(O)CN(CCCN(CC(=O)O)CC(=O)O)CC(=O)O`: the activity change, negative = cytotoxicity is -2.17% [at 19 µM] in test [1], -20.5% [at 19 µM] in test [2] and -13.1% [at 19 µM] in test [8]. The activation in [6] is 1.23% [at 19 µM]; in [4] it was -0.204% [at 19 µM]; in test [9], 8.3% [at 19 µM]. Moreover, in test [5], the cAMP activity change is 0.161% [at 18.9 µM, active compounds read high]. Further, the activity change, negative = inhibition in test [7] was 1.63% [at 19 µM]; in [10], -17.6% [at 18.9 µM].

In the case of `CCC(=O)OC/C=C(\C)CCC=C(C)C`, the Potency entry in test [1], in test [2], in test [6], in [3], in test [4] and in test [5] was “inactive” each time. The Potency result in [7], in test [8] and in test [10] was “inactive” in each case. Further, the outcome in test [9] was inactive.

For the compound `CCOC=C(C(=O)OCC)C(=O)OCC`, the Potency result in test [1], in test [2], in test [6], in test [3], in [4] and in test [5] was “inactive” each time. The Potency entry in test [7], in test [8] and in test [10] was “inactive” each time. The compound was called inactive in test [9].

Regarding `CCn1c2ccccc2c2ccccc21`, the Potency entry in test [1], in [2], in test [6], in test [3], in test [4] and in [5] was “inactive” each time. Moreover, the Potency result in test [7], in [8] and in test [10] was “inactive” throughout. Also, in test [9], the compound was classed as inactive.

As for `CC(CC(C)(C)C)CC(C)(C)CC(C)(C)C` (stereo not given), the Potency entry in test [1], in test [2], in test [6], in test [3], in test [5] and in [7] was “inactive” each time. The Potency result in test [8] was “inactive”.

Regarding `CCN(CCC#N)c1ccc(N=Nc2ccc([N+](=O)[O-])cc2)cc1`, the Potency result in [1], in test [2], in [6], in [3], in test [5] and in test [7] was “inactive” in each case. The Potency result in test [8] and in test [10] was “inactive” each time. Besides, in test [9], the compound was classed as inactive.

Take `Cc1ccc2nc(-c3ccc(N)cc3)sc2c1S(=O)(=O)O`: the Potency entry in [1], in [2], in test [3], in [4], in test [5] and in test [7] was “inactive” each time. In addition, the Potency entry in test [8] was “inactive”.

Consider `COc1cc(C(C)C)ccc1C`, for which the activity change, negative = cytotoxicity in [1] was 2.05% [at 19 µM]; in test [2], 2.27% [at 19 µM]; in test [3], -0.566% [at 19 µM]; in test [8], -2.95% [at 19 µM]. In addition, the activation is 0.232% [at 19 µM] in test [6] and 2.45% [at 19 µM] in test [9]. The cAMP activity change in [5] is 3.96% [at 18.9 µM, active compounds read high]. Further, the activity change, negative = inhibition in [7] was -0.443% [at 19 µM]; in [10], 2.91% [at 18.9 µM].

Take `O=C1OCc2ccccc21`: the Potency result in test [1], in test [2], in test [3], in test [4], in test [5] and in test [7] was “inactive” in each case. For the same compound, the Potency entry in [8] and in [10] was “inactive” each time. The compound was called inactive in test [9].

With `CCOC(=O)[C@H](O)[C@@H](O)C(=O)OCC`, the Potency entry in test [1], in test [2], in test [3], in [4], in test [8] and in test [10] was “inactive” each time. Further, in test [9], the compound was called inactive.

As to `CCC(C)(C)c1ccc(CC(C)CN2C[C@@H](C)O[C@@H](C)C2)cc1` (stereo not given in full), the Potency entry in [1], in test [3], in [4], in test [5], in test [8] and in test [10] was “inactive” throughout. For the same compound, in test [2], the Potency is 26.6 µM (active). For the same compound, the compound was called inactive in test [9].

As for `CCCC(C)C=O` (stereo not given), the Potency result in [1], in test [2], in test [3], in [4], in test [5] and in test [7] was “inactive” each time. In addition, the Potency entry in test [8] and in test [10] was “inactive” in each case. Besides, the call in test [9] was inactive.

`C=CC(C)(C)O`: the Potency entry in test [1], in test [2], in test [3], in test [4], in test [8] and in test [10] was “inactive” each time. The compound was called inactive in test [9].

With `Cc1ccc2n[nH]nc2c1`, the Potency result in [1], in test [2], in [3], in [4], in test [5] and in test [7] was “inactive” throughout. Moreover, the Potency entry in test [8] and in [10] was “inactive” each time. Moreover, the compound was called inactive in test [9].

Consider `C=C[Si](C)(C)Cl`, for which the activity change, negative = cytotoxicity was -1.9% [at 8.39 µM] in test [1], 0.271% [at 8.39 µM] in [2], 6.43% [at 8.39 µM] in [3] and 0.757% [at 8.39 µM] in [8]. The activation in [4] was -1.47% [at 8.39 µM]; in [9] it was 0.63% [at 8.39 µM]. Moreover, the cAMP activity change in test [5] was -4.27% [at 8.39 µM, active compounds read high]. Moreover, the activity change, negative = inhibition is 0.177% [at 8.39 µM] in test [7] and 4.87% [at 8.39 µM] in [10].

Turning to `C1CCSC1`, the Potency entry in test [1], in test [2], in [3], in test [4], in [5] and in test [7] was “inactive” throughout. Moreover, the Potency entry in [8] and in test [10] was “inactive” throughout. Further, the outcome in [9] was inactive.

With `C/C(=N\[Si](C)(C)C)O[Si](C)(C)C`, the Potency entry in [1], in test [2], in test [3], in test [4], in test [8] and in test [10] was “inactive” in each case. Also, the outcome in [9] was inactive.
